An excerpt weighted towards active compounds, which were near 3.5% of everything screened.
Mtb FBA inh = inhibitors of M. tuberculosis fructose-bisphosphate aldolase. P9WQA3. purified M. tuberculosis FBA, fluorescence read-out. inhibition, % at 1 µM. hit rate 2.3% among 360,000. AID 588726
GDH-TPI counter-1 = inhibits GDH-TPI coupling enzymes, artifact for Mtb FBA screen. GDH-TPI coupled enzyme counterscreen, NADH absorbance. hit rate 1.2% among 360,000. inhibition, % at 4.8 µM. AID 588335; in the data active = inhibition above about 30%
Rv3671c protease = Rv3671c (M. tuberculosis) protease inhibition; inhibition, % at 5.96 µM; hit rate 0.048% among 320,000; AID 2606; in the data active = inhibition above about 38%;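 note: extracellular domain of Rv3671c used as enzyme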
Mtb UGM inh = blocks M. tuberculosis UGM enzyme. P9WIQ1. purified UGM, fluorescence polarization probe displacement. inhibition, % at 10 µM. hit rate 0.06% among 320,000. AID 504406; in the data active = inhibition above about 10%, passing the limit was not always enough
Target sequence (P9WIQ1 whole entry, looked up): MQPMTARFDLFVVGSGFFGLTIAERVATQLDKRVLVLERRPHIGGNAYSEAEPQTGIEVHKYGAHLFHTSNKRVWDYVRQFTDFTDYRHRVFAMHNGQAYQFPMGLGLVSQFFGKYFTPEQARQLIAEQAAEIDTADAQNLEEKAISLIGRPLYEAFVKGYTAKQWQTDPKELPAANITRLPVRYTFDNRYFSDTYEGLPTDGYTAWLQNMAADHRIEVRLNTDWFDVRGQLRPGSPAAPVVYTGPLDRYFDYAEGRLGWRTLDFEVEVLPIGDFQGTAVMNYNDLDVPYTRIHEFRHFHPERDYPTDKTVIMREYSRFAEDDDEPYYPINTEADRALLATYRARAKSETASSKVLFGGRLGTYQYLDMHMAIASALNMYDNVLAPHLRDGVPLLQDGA
Mtb FBA inh conf = confirmation of M. tuberculosis fructose-bisphosphate aldolase inhibitors | shares compounds with Mtb FBA inh | purified M. tuberculosis FBA, fluorescence read-out | inhibition, % at 1 µM | hit rate 78% among 5,600 | AID 651616
GDH-TPI counter-2 = GDH-TPI inhibition counter-screen for FBA inhibitors. shares compounds with Mtb FBA inh. GDH-TPI coupled enzyme counterscreen, fluorescence. inhibition, % at 1 µM. hit rate 81% among 5,600; in the data active = inhibition above about 10%
GDH-TPI DR = inhibits GDH-TPI coupling enzymes in dose response; shares compounds with Mtb FBA inh; IC50, µM; GDH-TPI coupled enzyme assay, fluorescence, artifact counterscreen; hit rate 79% among 170; call rule not given here
Numbers stand for hits; i = inactive; nt = no result shown; + = active, no number. Cut-off read from the data, not from the text of the source, unless noted: active = inhibition above about 27%; inactive = the rest.

SMILES	Mtb FBA inh	GDH-TPI counter-1	Rv3671c protease	Mtb UGM inh	Mtb FBA inh conf	GDH-TPI counter-2	others
Cn1nnnc1SCC(=O)Nc1nn(-c2ccccc2)nc1C(N)=O	27.8	i	i	i	132.0	89.1
CC1CCCN(C2(O)C(=O)Nc3ccc([N+](=O)[O-])cc32)C1 (configuration not stated)	i	i	i	i	nt	nt
Cc1cc2[nH]c(=O)c3ccccc3n2n1	i	i	i	i	nt	nt
O=c1[nH]c2cc3c(cc2cc1C(c1nnnn1C1CCCC1)N1CCSCC1)OCCO3 (configuration not stated)	31	i	i	i	144	91
COC(=O)c1sccc1NC(=O)Cc1ccc(OC)cc1	i	i	i	i	nt	nt
OCCNc1nc(N2CCN(c3ccccc3)CC2)nc2ccccc12	107	i	i	i	+	177
CC(C(=O)Nc1ccc(N2CCOCC2)cc1)N1C(=O)NC(C)(C)C1=O (configuration not stated)	i	i	i	i	nt	nt
Cc1cc(/C=C(\C#N)C(=O)OCC#N)c(C)n1CC(C)C	i	i	i	i	nt	nt
CCN(CC)C(=O)COc1c(-c2ccco2)oc2ccccc2c1=O	27	33	i	i	156	155
CC(c1ccccc1)N1CC(C(=O)N2CCCC(C(N)=O)C2)CC1=O (configuration not stated)	i	i	i	i	nt	nt
CCCCCCSC1=C(C#N)C(=O)NC2(CCCCC2)S1	i	i	i	i	nt	nt
CC(C)CC1C(=O)N(Cc2cn(CCC3OCCCO3)nn2)CCS(=O)(=O)N1Cc1ccc(-c2ccc(Cl)c(Cl)c2)cc1 (configuration not stated)	i	i	nt	nt	nt	nt
Cc1ccc(C(=O)NCC(=O)N/N=C/c2sccc2C)cc1[N+](=O)[O-]	i	i	i	i	nt	nt
Fc1ccc(-c2nc(-c3cccs3)[nH]c2-c2ccc(F)cc2)cc1	50	i	i	i	+	+
CCOc1cc(/C=N/NC(=O)C2CC2)ccc1OC(C)C	i	i	nt	i	nt	nt
C[C@H](CO)N1C[C@H](C)[C@@H](CN(C)C(=O)Nc2ccc3c(c2)OCO3)Oc2c(NC(=O)Nc3ccc(C(F)(F)F)cc3)cccc2C1=O	i	i	i	i	nt	nt
N#Cc1c(NCCCO)nc(-c2ccccc2)c2c1CCCC2	51	i	i	i	58	36
O=C(NCc1ccccc1)N(Cc1cc2cc3c(cc2[nH]c1=O)OCCO3)CC1CCCO1 (configuration not stated)	28	i	nt	nt	54	52
Cc1ccc(C)c(C2NC(=O)c3ccccc3N2)c1 (configuration not stated)	63	i	i	i	93	72
CCOc1ccccc1-n1c(O)c(C=Nc2c(C)n(C)n(-c3ccccc3)c2=O)c(=O)[nH]c1=O	i	i	i	i	nt	nt
C=CCNc1nc(NCc2ccccc2)c(C#N)c2c1CN(C)CC2	71	i	i	i	58	52
C(=N\Nc1nc2ccccc2[nH]1)/c1cccs1	i	i	i	i	nt	nt
Cc1cccc(C(=O)N/N=C/c2ccc[nH]2)c1	i	i	i	i	nt	nt
O=C(O)c1ccc(Nc2c3ccccc3nc3ccccc23)cc1	98.2	i	i	i	+	+
CCCCN(C)C(=O)CCC(=O)Nc1ccc2nc(N3CCOCC3)cc(C)c2c1	49.2	i	i	i	154.0	124.7
SMILES	Mtb FBA inh	GDH-TPI counter-1	Rv3671c protease	Mtb UGM inh	Mtb FBA inh conf	GDH-TPI counter-2	others
CCc1cc2ccc(C)cc2nc1SCC(=O)Nc1cc(OC)c(OC)cc1C(=O)O	47.1	i	i	i	i	i
CCc1c(C)c(C#N)c2nc3ccccc3n2c1NCCCN(C)C	i	i	nt	nt	nt	nt
CCCc1cc(=O)oc2cc(C)cc(OC(C)C(=O)NCCN3CCOCC3)c12 (configuration not stated)	61.2	i	i	i	54.2	43.0
CCC(C)c1ccc(OCCCCN2CCOCC2)cc1 (configuration not stated)	i	i	i	i	nt	nt
COc1ccc(-c2[nH]nc3oc(=O)cc(C)c23)cc1	43	i	i	i	i	i	GDH-TPI DR=3.4
CCOC(=O)c1cc(-c2ccc(C)cc2)nc2nc(SC)[nH]c(=O)c12	40	i	i	i	151	159
Cc1ccc(-c2nc3ccccc3[nH]2)s1	58	i	i	i	68	63
CN1CCC(Oc2ccccc2Sc2ccccc2)CC1	29	i	i	i	167	130
CCCC(=O)Nc1ccc2c(c1)C(=O)N(CCC(=O)O)C2=O	41.3	i	i	i	116.5	89.4
CCN(C(=O)COc1ccc(C)cc1OC)c1cccc2ccccc12	i	i	i	i	nt	nt
Cc1cc(OCC(=O)NCCc2ccc(S(N)(=O)=O)cc2)c2c(C)c(C)c(=O)oc2c1	65	i	i	i	i	i	GDH-TPI DR=2
COc1ccccc1NC(=O)c1coc(=O)c(Br)c1	63	i	i	i	52	46
Cc1cc(C)n2nc(NCc3ccccc3)nc2n1	55	i	i	i	i	i
Cc1nn(-c2ccc(F)cc2)c(Cl)c1/C=N/NC(=O)c1cccs1	i	i	i	i	nt	nt
COCCCn1c(C(=O)Nc2ccc3c(c2)OCO3)cc2c(=O)n3ccccc3nc21	i	i	i	i	nt	nt
CN(CC(=O)Nc1ccccc1Cl)C(=O)COC(=O)CSc1ccc(Cl)cc1	i	i	i	i	nt	nt
Cc1cc(=O)oc2cc(NC(=O)C(C)N3C(=O)C4CCCCC4C3=O)ccc12 (configuration not stated)	85	i	i	i	65	35
c1csc(-c2nc3ccccc3[nH]2)c1	48	i	i	i	63	47
Cc1ccc(/C=N/NC(=S)NC2CCS(=O)(=O)C2)cc1 (configuration not stated)	i	i	i	i	nt	nt
Cc1nnsc1-c1nc2ccccc2[nH]1	81	i	i	i	i	i
CCc1cc(C(=O)NC2CCCN(Cc3ccccc3F)C2)n(C)n1 (configuration not stated)	i	i	i	i	nt	nt
Cc1cc(=O)oc2cc(OC(C)C(=O)NC3(C#N)CCCCC3)ccc12 (configuration not stated)	i	i	i	i	nt	nt
CCc1cc(=O)oc2c(C)c(OC(C)C(=O)NCCCN3CCOCC3)ccc12 (configuration not stated)	i	i	i	i	nt	nt
OCCn1nc2c3ccccc3nc-2n(-c2ccccc2)c1=S	30.7	i	i	i	135.6	116.4
OCCN1CCN(c2nc(NCc3ccco3)c3ccccc3n2)CC1	i	i	i	i	nt	nt
SMILES	Mtb FBA inh	GDH-TPI counter-1	Rv3671c protease	Mtb UGM inh	Mtb FBA inh conf	GDH-TPI counter-2	others
Cc1ccc(C(=O)N/N=C/c2cc(Br)ccc2O)cn1	i	i	i	i	nt	nt
CC(C)C(c1nnnn1C1CCCCC1)N1CCc2ccccc2C1 (configuration not stated)	i	i	i	i	nt	nt
N#C/C(=C1\CCCN1)c1ccc2ccccc2n1	i	i	i	i	nt	nt
CC1CCCCN1CCNC(=O)c1cc2c(-c3ccccc3F)nn(C)c2s1 (configuration not stated)	i	i	i	i	nt	nt
N#Cc1ccc(CSc2nnc(-c3cnccn3)o2)cc1	i	i	i	i	nt	nt
CCOC(=O)c1ccc(NC(=O)C(=O)NCCc2ccc(OC)cc2)cc1	50.4	i	i	i	115.9	106.3
Cc1ccc2nc(-c3ccc(NC(=O)CCN4C(=O)c5ccccc5C4=O)cc3)sc2c1	97	i	i	i	162	122
NC(=NCCc1ccccc1)NC(=O)c1cc(Cl)ccc1O	46	i	i	i	90	77
